# Measured values from PubChem BioAssay (EPA / NIEHS).
# The source made the active and inactive calls. The calls were made as follows: active = hit-call score of the fitted dose curve at least 0.9, where 1 is the maximum; inactive = score below 0.9.
# What was measured:
# [1] = target: Paired box protein Pax-6 (Homo sapiens) (UniProt P26367); assay: ATG_Pax6_CIS: Attagene CIS-FACTORIAL HepG2 Assay for human Paired Box 6 (PAX6) (AID 2282956); conditions: HepG2 CIS-FACTORIAL PAX6 reporter transcription, RNA readout; actives raise or lower the signal
# Outline: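 Multiplexed cis-reporter HepG2 system; 24 h treatment; reporter mRNA read by RT-PCR/CE fluorescence; bidirectional fit vs DMSO.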
# [2] = ATG_PXRE_CIS: Attagene CIS-FACTORIAL HepG2 Assay for human Pregnane X Receptor Element (PXRE) (AID 2282957); conditions: HepG2 Attagene CIS-FACTORIAL PXRE reporter, mRNA; actives raise or lower the signal
# Outline: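 HepG2 cells transiently transfected with cis-regulated multiple reporter transcription units; endogenous factor activity measured as reporter mRNA 24 h after dosing. RT-PCR, fluorescent primer extension, HpaI digestion, capillary electrophoresis; bidirectional fit versus DMSO baseline.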
# [3] = ATG_PPRE_CIS: Attagene CIS-FACTORIAL HepG2 Assay for human Peroxisome Proliferator-activated Response Element (PPRE) (AID 2282958); conditions: HepG2 PPRE cis-element reporter, Attagene transcription factor profiling; actives raise or lower the signal
# Outline: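 Measured endpoint: PPRE-controlled reporter mRNA, detected by RT-PCR and capillary electrophoresis fluorescence, from transiently transfected HepG2 cells 24 h after dosing. Curves fitted in both directions using DMSO baseline.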
# [4] = ATG_RORE_CIS: Attagene CIS-FACTORIAL HepG2 Assay for human RAR-related Orphan Receptor Element (RORE) (AID 2282959); conditions: HepG2 Attagene cis-factorial RORE reporter, mRNA; actives raise or lower the signal
# Outline: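 Transiently transfected HepG2 reporter cells were treated 24 h. Reporter transcripts were detected by RT-PCR and capillary electrophoresis, with bidirectional fitting against DMSO.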
# [5] = ATG_Sox_CIS: Attagene CIS-FACTORIAL HepG2 Assay for human SRY-box transcription factor (SOX) (AID 2282960); conditions: HepG2 Attagene cis-factorial SOX reporter, mRNA; actives raise or lower the signal
# Outline: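 Gain- or loss-of-signal endpoint, fitted bidirectionally with DMSO as negative control. Based on reporter mRNA from transfected HepG2 cells harvested 24 h post-treatment and quantified via RT-PCR and capillary electrophoresis.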
# [6] = target: Transcription factor Sp1 (Homo sapiens) (UniProt P08047); assay: ATG_Sp1_CIS: Attagene CIS-FACTORIAL HepG2 Assay for human Specificity Protein 1 (Sp1) (AID 2282961); conditions: HepG2 Sp1 cis-reporter transcription, actives raise or lower the signal
# Outline: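 Endpoint reflects endogenous Sp1 transcriptional activity, not an exogenous fusion protein: HepG2 cells with transfected cis-regulated reporters, 24 h dosing, RT-PCR/capillary electrophoresis mRNA read-out, DMSO-normalised bidirectional fit.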
# [7] = ATG_SREBP_CIS: Attagene CIS-FACTORIAL HepG2 Assay for human Sterol Regulatory Element Binding (SREBP) (AID 2282962); conditions: HepG2 Attagene cis-factorial SREBP reporter, mRNA; actives raise or lower the signal
# Outline: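 mRNA induction of transfected cis-promoter reporters in HepG2 cells, 24 h post-dose. Detection: RT-PCR with 6-FAM-labelled products, HpaI digest, capillary electrophoresis. DMSO served as negative control and baseline.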
# [8] = target: Signal transducer and activator of transcription 3 (Homo sapiens) (UniProt P40763); assay: ATG_STAT3_CIS: Attagene CIS-FACTORIAL HepG2 Assay for human Signal Transducer and Activator of Transcription 3 (STAT3) (AID 2282963); conditions: HepG2, Attagene cis-factorial STAT3 reporter transcription; actives raise or lower the signal
# Outline: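 Transcript-level reporter assay. HepG2 transient MRTU transfection, 24 h exposure, fluorescence detection after RT-PCR and CE; DMSO baseline.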
# [9] = ATG_TA_CIS: Attagene CIS-FACTORIAL HepG2 Assay for human TA Basal Promoter (AID 2282964); conditions: HepG2 Attagene CIS-factorial TA basal promoter reporter; actives raise or lower the signal
# Outline: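 Transfected HepG2, 24 h compound exposure; RNA → RT-PCR → FAM primer extension → HpaI cut → CE fluorescence. Gain/loss-of-signal fitted against DMSO negative control. Background-control readout.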
# [10] = ATG_TCF_b_cat_CIS: Attagene CIS-FACTORIAL HepG2 Assay for human T-Cell-Factor with beta-catenin (TCF/b-cat) (AID 2282965); conditions: HepG2 TCF/beta-catenin cis-reporter transcription, actives raise or lower the signal
# Outline: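 Using capillary electrophoresis as the read-out, labelled reporter cDNA fragments from transiently transfected HepG2 were sized and quantified. Exposure lasted 24 hours; activity in either direction was referenced to DMSO.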
# Transcription factor Sp1 (Homo sapiens), sequence (P08047 whole entry, looked up, the tested form may be a part): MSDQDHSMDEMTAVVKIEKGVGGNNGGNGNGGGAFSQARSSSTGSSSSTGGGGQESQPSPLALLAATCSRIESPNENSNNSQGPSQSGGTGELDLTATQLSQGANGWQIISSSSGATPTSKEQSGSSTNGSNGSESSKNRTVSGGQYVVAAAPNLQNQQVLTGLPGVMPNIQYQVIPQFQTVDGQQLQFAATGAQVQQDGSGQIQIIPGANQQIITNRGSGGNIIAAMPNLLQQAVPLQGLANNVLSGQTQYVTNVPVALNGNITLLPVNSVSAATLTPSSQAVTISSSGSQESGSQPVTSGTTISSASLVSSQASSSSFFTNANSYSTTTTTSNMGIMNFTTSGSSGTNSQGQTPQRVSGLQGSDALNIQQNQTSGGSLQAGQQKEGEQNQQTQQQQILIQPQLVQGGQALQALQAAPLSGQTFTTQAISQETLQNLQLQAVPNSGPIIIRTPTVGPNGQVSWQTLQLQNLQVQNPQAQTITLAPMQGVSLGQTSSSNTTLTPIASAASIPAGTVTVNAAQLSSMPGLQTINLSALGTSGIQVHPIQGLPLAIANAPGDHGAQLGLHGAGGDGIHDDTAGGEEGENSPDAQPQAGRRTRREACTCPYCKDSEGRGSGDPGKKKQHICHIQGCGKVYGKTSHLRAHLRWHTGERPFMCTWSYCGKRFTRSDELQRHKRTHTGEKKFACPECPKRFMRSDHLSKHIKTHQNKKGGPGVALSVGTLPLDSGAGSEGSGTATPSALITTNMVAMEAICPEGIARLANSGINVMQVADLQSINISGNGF
# Paired box protein Pax-6 (Homo sapiens), sequence (P26367 whole entry, looked up): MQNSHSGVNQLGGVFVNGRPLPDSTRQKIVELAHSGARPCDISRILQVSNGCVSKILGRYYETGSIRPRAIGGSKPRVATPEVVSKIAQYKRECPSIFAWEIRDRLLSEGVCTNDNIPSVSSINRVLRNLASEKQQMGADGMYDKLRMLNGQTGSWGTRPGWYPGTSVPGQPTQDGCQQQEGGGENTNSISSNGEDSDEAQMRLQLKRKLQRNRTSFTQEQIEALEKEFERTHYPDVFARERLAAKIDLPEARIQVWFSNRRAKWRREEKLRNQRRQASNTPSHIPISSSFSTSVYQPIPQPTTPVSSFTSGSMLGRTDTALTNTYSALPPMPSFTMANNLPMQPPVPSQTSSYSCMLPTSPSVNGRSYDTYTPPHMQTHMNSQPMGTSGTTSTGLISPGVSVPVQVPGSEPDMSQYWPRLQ
# Signal transducer and activator of transcription 3 (Homo sapiens), sequence (P40763 whole entry, looked up): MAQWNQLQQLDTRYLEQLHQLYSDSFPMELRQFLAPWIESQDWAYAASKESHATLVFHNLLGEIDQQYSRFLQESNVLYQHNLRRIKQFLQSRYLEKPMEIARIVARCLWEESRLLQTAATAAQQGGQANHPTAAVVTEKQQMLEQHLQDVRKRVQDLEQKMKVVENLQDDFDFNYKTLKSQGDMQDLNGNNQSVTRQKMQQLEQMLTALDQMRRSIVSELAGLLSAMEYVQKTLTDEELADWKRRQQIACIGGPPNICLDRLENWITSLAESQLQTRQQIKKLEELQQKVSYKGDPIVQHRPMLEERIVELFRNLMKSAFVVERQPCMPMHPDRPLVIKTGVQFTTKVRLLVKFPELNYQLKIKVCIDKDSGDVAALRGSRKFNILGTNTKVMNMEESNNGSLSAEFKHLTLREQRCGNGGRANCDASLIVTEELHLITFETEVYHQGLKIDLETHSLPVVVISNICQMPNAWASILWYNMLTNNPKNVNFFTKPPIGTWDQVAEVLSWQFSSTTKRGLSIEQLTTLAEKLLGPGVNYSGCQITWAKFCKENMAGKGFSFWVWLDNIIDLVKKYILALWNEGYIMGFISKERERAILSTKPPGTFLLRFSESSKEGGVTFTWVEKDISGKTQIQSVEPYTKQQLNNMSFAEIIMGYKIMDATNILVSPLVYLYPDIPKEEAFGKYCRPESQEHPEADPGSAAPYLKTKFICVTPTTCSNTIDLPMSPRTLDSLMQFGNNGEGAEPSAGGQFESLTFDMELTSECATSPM
Structure (SMILES),outcome [1],outcome [2],outcome [3],outcome [4],outcome [5],outcome [6],outcome [7],outcome [8],outcome [9],outcome [10],AC50 [5],AC50 [6],AC50 [1],AC50 [2],AC50 [4],AC50 [9],AC50 [10],AC50 [3]
CCCCCCCCO[C@@H]1O[C@H](CO)[C@@H](O)[C@H](O)[C@H]1O,inactive,inactive,inactive,inactive,inactive,inactive,inactive,inactive,inactive,inactive,–,–,–,–,–,–,–,–
Cc1ccc([N+](=O)[O-])cc1S(=O)(=O)O,inactive,inactive,inactive,inactive,–,–,inactive,inactive,inactive,inactive,180 µM (active),156 µM (active),–,–,–,–,–,–
CCCCCCCCCCOC(C)=O,inactive,inactive,inactive,inactive,inactive,inactive,inactive,inactive,inactive,inactive,–,–,–,–,–,–,–,–
CCc1nccnc1C,inactive,inactive,inactive,inactive,inactive,inactive,inactive,inactive,inactive,inactive,–,–,–,–,–,–,–,–
Cc1ccc(C(C)(C)C)cc1,inactive,inactive,inactive,inactive,inactive,inactive,inactive,inactive,inactive,inactive,–,–,–,–,–,–,–,–
CCC(Cc1ccccc1)(C(=O)c1ccc(N2CCOCC2)cc1)N(C)C (stereo not given),–,–,inactive,–,inactive,inactive,inactive,inactive,–,–,–,–,42 µM (active),1.7 µM (active),21.4 µM (active),30.2 µM (active),49.8 µM (active),–
CC(=O)[C@H]1[C@H](C#N)C[C@H]2[C@@H]3CC=C4C[C@@H](O)CC[C@]4(C)[C@H]3CC[C@@]21C,inactive,inactive,inactive,inactive,inactive,inactive,inactive,inactive,inactive,inactive,–,–,–,–,–,–,–,–
CC(=O)Oc1ccc(C(C)=O)cc1,inactive,inactive,inactive,inactive,inactive,inactive,inactive,inactive,inactive,inactive,–,–,–,–,–,–,–,–
CCC(C)(C)C1CCCCC1OC(C)=O (stereo not given),inactive,–,inactive,inactive,inactive,inactive,inactive,inactive,inactive,inactive,–,–,–,27.2 µM (active),–,–,–,–
O=C(O)CCCCCCCCCC(=O)O,inactive,inactive,inactive,inactive,inactive,inactive,inactive,inactive,inactive,inactive,–,–,–,–,–,–,–,–
CC(=O)OCCC1CCCCC1,inactive,–,inactive,inactive,inactive,inactive,inactive,inactive,inactive,inactive,–,–,–,31.8 µM (active),–,–,–,–
O=C1CCCN1CCO,inactive,inactive,inactive,inactive,inactive,inactive,inactive,inactive,inactive,inactive,–,–,–,–,–,–,–,–
O=S(=O)(O)c1ccccc1C=Cc1ccc(-c2ccc(C=Cc3ccccc3S(=O)(=O)O)cc2)cc1,inactive,inactive,inactive,inactive,inactive,inactive,inactive,inactive,inactive,inactive,–,–,–,–,–,–,–,–
c1ccc2c(c1)ccc1ncccc12,inactive,–,inactive,inactive,inactive,inactive,inactive,inactive,inactive,inactive,–,–,–,25.3 µM (active),–,–,–,–
FC(F)=C(F)OC(F)(F)C(F)(F)C(F)(F)F,inactive,inactive,inactive,inactive,inactive,inactive,inactive,inactive,inactive,inactive,–,–,–,–,–,–,–,–
O=S(=O)(Oc1ccc(Cl)cc1Cl)c1ccccc1,inactive,–,inactive,inactive,inactive,inactive,inactive,inactive,inactive,inactive,–,–,–,2.2 µM (active),–,–,–,–
CCCCCCCCCCCCCCCCCC#N,inactive,inactive,inactive,inactive,inactive,inactive,inactive,inactive,inactive,inactive,–,–,–,–,–,–,–,–
CO[Si](CCC1CCC2OC2C1)(OC)OC (stereo not given),inactive,inactive,inactive,inactive,inactive,inactive,inactive,inactive,inactive,inactive,–,–,–,–,–,–,–,–
O=CN1CCCCC1,inactive,inactive,inactive,inactive,inactive,inactive,inactive,inactive,inactive,inactive,–,–,–,–,–,–,–,–
C=C(C)C(=O)OCCOc1ccccc1,inactive,–,inactive,inactive,inactive,inactive,inactive,inactive,inactive,inactive,–,–,–,68.5 µM (active),–,–,–,–
O=S(=O)(O)c1cc(S(=O)(=O)O)c2ccc3c(S(=O)(=O)O)cc(S(=O)(=O)O)c4ccc1c2c43,inactive,inactive,inactive,inactive,inactive,inactive,inactive,inactive,inactive,inactive,–,–,–,–,–,–,–,–
CCCCCCCCCCOS(=O)(=O)O,inactive,inactive,–,–,inactive,inactive,inactive,inactive,inactive,inactive,–,–,–,–,55 µM (active),–,–,13.4 µM (active)
C=COCCCC,inactive,inactive,inactive,inactive,inactive,inactive,inactive,inactive,inactive,inactive,–,–,–,–,–,–,–,–
CC=CC(F)(F)C(F)(F)C(F)(F)F,inactive,inactive,inactive,inactive,inactive,inactive,inactive,inactive,inactive,inactive,–,–,–,–,–,–,–,–
Cc1ccc(OC(=O)CC(C)C)cc1,inactive,inactive,inactive,inactive,inactive,inactive,inactive,inactive,inactive,inactive,–,–,–,–,–,–,–,–
